miR-21 act: qHTS Assay for Modulators of miRNAs and/orActivators of miR-21; Potency, µM (titrated, usually from 38.3 µM), without a hit: at the highest dose activity change, positive = activation, actives largely listed as activators; 340,000 tested, under 10 active; HeLa miR-21 FLuc reporter, luciferase, 48 h;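 further: % of control where 0% means no effect; miR-21 action dims this reporter so a rising signal means less miR-21 action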
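HeLa miR-21-FLuc reporter line, endogenous miR-21; 2000 cells/well in DMEM/10% FBS; compound titration up to ~40uM final, 48 h, 37 degree Celsius; luciferase detection reagent, 15 min lysis, CCD luminescence.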
ClpP mod: qHTS Assay for Activators of ClpP; ATP-dependent Clp protease proteolytic subunit (Bacillus subtilis (strain 168)), P80244; purified B. subtilis ClpP, FRET peptide cleavage, 20 min; Potency, µM (top dose mostly 57.5 µM), for inactives: at the top dose activity change, negative = active; 1.9% of 340,000 active; active means well fitted falling curve with a large enough effect; inconclusive means small, poorly fitted or top-dose-only effect; inactive means no such curve, though single readings can be large or run the other way; further: potency means the concentration at half of the fitted maximal effect; the source files actives as falling curves though it sought activators and does not explain the sign; nearly all actives have a fitted effect of over 65% in size
Target sequence (P80244 whole entry, looked up): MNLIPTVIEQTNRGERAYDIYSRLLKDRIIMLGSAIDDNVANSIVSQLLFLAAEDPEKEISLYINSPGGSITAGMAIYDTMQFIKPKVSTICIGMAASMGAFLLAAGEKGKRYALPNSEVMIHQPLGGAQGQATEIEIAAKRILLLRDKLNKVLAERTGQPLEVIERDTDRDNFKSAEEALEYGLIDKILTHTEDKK
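FRET quenching reversal measured ClpP activation: 10 microg/mL B. subtilis ClpP at pH 8 with the FRET-FV decapeptide, read at 430 nm after 320 nm excitation. The 20-min minus 0-min signal was scaled between DMSO/no-enzyme wells and ADEP (5.8 microM final).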
Nrf2 inh: Nrf2 qHTS screen for inhibitors; A549 ARE-Fluc reporter, luciferase luminescence, 18-24 h; Potency, µM (highest dose often 46 µM), for inactives: at the highest dose activity change, negative = inhibition, usual class: inhibitors; 2.1% of 360,000 active; further: potency means the concentration at half of the fitted maximal effect; on the % scale 0 is the no-effect control and ±100 the full control effect; nearly all actives have a fitted effect of over 60% in size
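Two sequential reads on A549 ARE_Fluc cells exposed to compound for 18-24 h: a CellTiter-Fluor fluorescence read for viability, then a luciferase luminescence read for Nrf2/ARE activity.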
Nrf2 activator: qHTS of Nrf2 Activators | AREc32 ARE-luciferase reporter (MCF7-derived line), luminescence, 24 h | Potency, µM (doses to about 46.1 µM), without a hit: at the top dose activation, actives largely listed as activators | 0.31% of 410,000 active | AID 624171, 2012; further: potency means the concentration at half of the fitted maximal effect; % of control where 0% means no effect; nearly all actives have a fitted effect of over 65% in size
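ARE activation measured as luciferase luminescence (Steady-Glo, 30 min RT) in AREc32_Fluc cells after 24 hr compound exposure at 37 deg C, 5% CO2; cells seeded overnight at 1000/well in OPTI-MEM, 5% FBS.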
A549 tox: Nrf2 qHTS screen for inhibitors: counterscreen for cytotoxicity | A549 ARE-Fluc cells, CellTiter-Fluor viability, 18-24 h | Potency, µM (series often up to 46 µM), for the others: at the top dose activity change, negative = cytotoxicity, actives largely listed as inhibitors | 0.16% of 390,000 active; further: potency means the concentration at half of the fitted maximal effect; on the % scale 0 is the no-effect control and ±100 the full control effect
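A549 ARE_Fluc cells in 5% FBS OPTI-MEM were exposed to compounds in concentration-response for 18-24 h at 37 deg C. Viability was read by CellTiter-Fluor fluorescence (Ex 405/Em 525) after 30 min, before the luciferase read.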
IL2 activator: qHTS of IL-2 Activators. IL-2 activation reporter assay, cell-based qHTS; stimulated with anti-CD3/CD4/CD28 beads; in transgenic mouse T cells. activation, % (series mostly up to about 46 µM). 0.065% of 360,000 active. AID 652025, 2013; in the data active means activation above about 50%; inconclusive means mostly about 30% to 49%; further: 0% is about no effect
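Using fluorescent plate cytometry, EGFP and DsRed are detected in transgenic mouse T cells stimulated 18 h at 37 degrees C with antibody-coated beads after 60 min compound pretreatment.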
* = called active by the depositor; ? = inconclusive; / = not tested or not shown. Sampled rows, rich in hits. Any-hit rate of the full collection: about 3.7%. Unless noted, the call rests on the fitted dose curve; in most records, active means well fitted curve in the direction sought with a large enough effect; inconclusive means small, poorly fitted or top-dose-only effect, or another doubt; inactive means no such curve, though single readings can be large; an effect the other way counts as inactive or inconclusive.

SMILES | miR-21 act | ClpP mod | Nrf2 inh | Nrf2 activator | A549 tox | IL2 activator
CCOC(=O)C1=C(CSCc2ccccc2)NC(=O)NC1c1cc(C)ccc1C (centres undefined) | 24% | 0% | 18µM* | 0% | ? | -3
CCOc1ccc(-n2nc3ccc(NC(=O)c4ccc(-c5cccc(Cl)c5)o4)cc3n2)cc1 | 7% | 3% | 15µM* | 1% | -15% | /
Cc1ccc(NC(=O)CSc2nnc(-c3cccnc3)s2)cc1 | -4% | 1% | 12% | -1% | -13% | 0
COc1ccc(NC(=O)c2ccccc2OCC(=O)Nc2ccc(Br)cc2)cc1 | / | -19% | / | / | / | /
Cc1ccccc1Cn1c2ccccc2c2cnn(CC(=O)NCC(C)c3ccccc3)c(=O)c21 (centres undefined) | -2% | ? | 19% | -1% | 2% | /
Cc1cc(N2CCN(S(=O)(=O)c3ccc(Cl)c(Cl)c3)CC2)c2ccccc2n1 | 26% | -13% | 23µM* | 1% | -3% | -1
CCN(CC)C(=O)c1ccc2c(c1)N(Cc1ccc(C(F)(F)F)cc1)C(=O)c1ccccc1S2 | 23% | 3% | 12µM* | 0% | -2% | /
COCCn1cc(C(=O)NCCCN2CCC(C)CC2)c2c3ccccc3n(C)c2c1=O | -1% | 32µM* | 0% | 0% | 16% | -1
COC(=O)C1Cc2c([nH]c3ccccc23)CN1 (centres undefined) | -17% | 32µM* | 8% | 3% | -3% | 2
CCOc1ccc(CNC(=O)c2cnc3sc(N(CC)CC)nn3c2=O)cc1 | -4% | 1% | -2% | 1% | 3% | /
CCn1c2c(c3cc(OCC(C)C)ccc31)CCCC2=O | -11% | 28µM* | -28% | 0% | 2% | -1
Cc1ccc(Cl)cc1NC(=O)c1ccc(-c2nc(CSc3ccccc3)c(C)o2)cc1 | 20% | 13µM* | 13µM* | 0% | -4% | /
Cc1ccc(CNC(=O)c2cc(NS(=O)(=O)c3ccc(C)cc3)ccn2)cc1 | -3% | -9% | 0% | 0% | -2% | /
CC(C)c1ccc(C(=O)C[N+]2(C)CCOCC2)cc1 | / | 2% | / | / | / | /
CC(=O)N1CCC(N(Cc2ccco2)C(=O)Nc2cccc(C)c2)CC1 | -11% | -3% | ? | 0% | 0% | /
CCSc1nnc(NC(=O)C(C)(C(F)(F)F)C(F)(F)F)s1 | 25% | 0% | 16µM* | 0% | ? | -3
O=S(=O)(c1ccccc1Cl)N1CCCC1c1nc(-c2ccccc2Cl)no1 (centres undefined) | 13% | -2% | 16µM* | 0% | -16% | -3
CC(C)(C)n1nnnc1C(c1cccs1)N(Cc1ccccc1)Cc1ccco1 (centres undefined) | 28% | 0% | 21µM* | 9% | -9% | -1
c1ccc2c(c1)Nc1cc3ccccc3cc1S2 | -38% | / | ? | 10% | 5% | -3
CCc1ccccc1Oc1nc2cc(-c3cccc(OC)c3)sc2c(=O)n1C | / | 13µM* | / | 17% | / | -1
Cc1ccc(SCc2nc(-c3ccc(C(=O)NCc4ccc(Cl)cc4)cc3)oc2C)cc1 | 0% | 8% | 27% | 0% | -16% | /
Cc1ccc(/C=C/c2onc(C)c2S(=O)(=O)N2CCC(C(=O)NCc3ccc(C)o3)CC2)cc1 | -5% | ? | / | 1% | 8% | /
CCn1cc(CNC(=O)c2ccc(OC3CCN(Cc4ccccn4)CC3)cc2)cn1 | 12% | / | 12µM* | 3% | 1% | -1
CC(=O)c1c(C)[nH]c(C(=O)OC(C)C(=O)Nc2ccc(C)c(S(=O)(=O)N3CCOCC3)c2)c1C (centres undefined) | / | 1% | 0% | 5% | -7% | 0
CCc1ccc(NCc2cccn2-c2nnc(N3CCCCCC3)s2)cc1 | -22% | 0% | ? | 3% | 3% | /
SMILES | miR-21 act | ClpP mod | Nrf2 inh | Nrf2 activator | A549 tox | IL2 activator
COC(=O)c1ccc2c(c1)C(=O)/C(=C/c1ccc(C)cc1)O2 | -12% | 28µM* | 12% | 2% | 0% | 0
Cc1cc(NC(=O)c2cc(-c3ccccn3)nc3ccccc23)no1 | 7% | -7% | 15% | 0% | -5% | -2
CNC(=O)c1cc(-c2cccs2)on1 | / | -8% | / | / | / | /
O=C(NCCC1=CCCCC1)c1ccc(=O)oc1 | -10% | 0% | ? | 13% | -19% | -4
O=C1NC(c2cccc(OCc3ccccc3)c2)Nc2ccccc21 (centres undefined) | / | 32µM* | 9% | 0% | -14% | -4
O=C(Cn1c(=O)n(Cc2ccccc2)c(=O)c2ccccc21)NCc1ccco1 | -9% | -8% | ? | 2% | 5% | 1
Cc1cc(C)c2c(N)c(C(=O)Nc3ccccc3C(F)(F)F)sc2n1 | -57% | 4% | / | 5% | 0% | /
Cc1ccc(N(CC(=O)NC2CCCC2)C(=O)CCCC(=O)Nc2ccccn2)cc1C | -1% | 0% | 8% | 0% | -7% | 0
Brc1ccc(-c2cn3c(n2)CCc2ccc4cccnc4c2-3)cc1 | 2% | 28µM* | 18% | 4% | 1% | 7
COc1ccc(-c2cn3c(n2)sc2cc(C(=O)Nc4cccc(SC)c4)ccc23)cc1 | 21% | 4% | -26% | 4% | -19% | /
COc1ccc(N2CC(NC(=O)/C=C\c3ccccc3)CC2=O)cc1 (centres undefined) | 0% | -1% | / | 0% | 19% | /
Cc1ccc(CNC(=O)CCCCCn2c(=O)c3sccc3n(CC(=O)C(C)(C)C)c2=O)cc1 | 2% | -1% | -21% | 5% | -3% | /
CCOc1ccc(NC(=O)CSc2cn(CC(=O)N3CCCCCC3)c3ccccc23)cc1 | 7% | 1% | 6% | 5% | -1% | /
COc1ccccc1N1CCN(Cc2ccc(-c3ccccc3[N+](=O)[O-])o2)CC1 | 2% | -4% | 23µM* | 9% | -1% | 1
COc1ccc(NC(=O)CNC(c2ccccc2)c2ccccc2)cc1 | 2% | -1% | 5% | -1% | -10% | -1
Cc1ccc(-c2c(C)n3c4c(=O)n(C)c(=O)n(C)c4nc3n2CCCO)cc1 | ? | 2% | 18µM* | -1% | -13% | /
COc1ccc(-c2ccnc(SCC(=O)Nc3ccccn3)n2)cc1 | -14% | 35µM* | / | 6% | -2% | 0
O=C(O)/C=C/C(=O)NCc1ccccc1 | -8% | -7% | ? | 3% | -9% | 4

Compound activity (PubChem BioAssay)
